# Reference: PubChem BioAssay (EPA / NIEHS)
# Where “and” joins values, the source holds several entries; their conditions need not be identical. Identical values can stand only once. Where a structure was tested more than once in an assay, its records may differ in their call. Calls of active or inactive are those of the source. Rule for the calls: active = hit-call score of the fitted dose curve at least 0.9, where 1 is the maximum; inactive = score below 0.9.
# Legend:
# Settings in all cases: mRNA level, 48 h; actives raise or lower the signal
# CYP2C8 (gene 1558) = test: LTEA_HepaRG_CYP2C8: Life Technologies and Expression Analysis (LTEA) Assay for CYP2C8 using HepaRG (AID 2283483)
# Summary of the method: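 This is a transcriptional endpoint in HepaRG cultures: 48 h exposure, highest concentration 100 uM. CYP2C8 mRNA is quantified by TaqMan qRT-PCR.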
# CYP2C9 (gene 1559) = test: LTEA_HepaRG_CYP2C9: Life Technologies and Expression Analysis (LTEA) Assay for CYP2C9 using HepaRG (AID 2283484)
# Summary of the method: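 Eight-point concentration-response (highest 100 uM, half-log dilutions) in HepaRG cells for 48 h; CYP2C9 expression by qRT-PCR normalized to ACTB, GAPDH, POLR2A. Bidirectional fit, DMSO baseline.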
# CYP2E1 (gene 1571) = test: LTEA_HepaRG_CYP2E1: Life Technologies and Expression Analysis (LTEA) Assay for CYP2E1 using HepaRG (AID 2283485)
# Summary of the method: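 Readout is qRT-PCR of CYP2E1 mRNA, normalized to three housekeeping genes and fitted bidirectionally against 0.5% DMSO. HepaRG cells were dosed 48 h at eight concentrations, highest 100 uM with half-log dilutions.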
# CYP4A11 (gene 1579) = test: LTEA_HepaRG_CYP4A11: Life Technologies and Expression Analysis (LTEA) Assay for CYP4A11 using HepaRG (AID 2283486)
# Summary of the method: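 Readout is CYP4A11 transcript level by qRT-PCR, normalized to three housekeeping genes and fitted bidirectionally against 0.5% DMSO. Human HepaRG cells were treated 48 h, in duplicate, with an 8-point half-log series topping at 100 uM.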
# [1] = read-out: DNA damage-inducible transcript 3 (DDIT3), DDIT3 (gene 1649); test: LTEA_HepaRG_DDIT3: Life Technologies and Expression Analysis (LTEA) Assay for DNA damage-inducible transcript 3 (DDIT3) using HepaRG (AID 2283488)
# Summary of the method: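 Cells are human HepaRG liver cells treated for 48 h with eight half-log concentrations up to 100 uM in 0.5% DMSO. Transcript levels come from qRT-PCR normalized to three housekeeping genes, with activity fitted in both directions relative to vehicle.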
# [2] = read-out: Pro-epidermal growth factor (Homo sapiens) (UniProt P01133); test: LTEA_HepaRG_EGF: Life Technologies and Expression Analysis (LTEA) Assay for Epidermal growth factor (EGF) using HepaRG (AID 2283489)
# Summary of the method: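 EGF transcript measured by Fluidigm TaqMan qRT-PCR with three housekeeping genes for normalization, 48 h after dosing HepaRG cultures in duplicate (top 100 uM, half-log steps, 0.5% DMSO vehicle). Gain or loss relative to DMSO fitted.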
# [3] = read-out: Early growth response protein 1 (EGR1) transcription factor, EGR1 (gene 1958); test: LTEA_HepaRG_EGR1: Life Technologies and Expression Analysis (LTEA) Assay for Early growth response protein 1 (EGR1) transcription factor using HepaRG (AID 2283490)
# Summary of the method: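 EGR1 expression change in human HepaRG after 48 h chemical exposure, assessed by housekeeping-normalized qRT-PCR; concentration-response up to 100 uM, fitted in both directions against DMSO controls.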
# [4] = read-out: Ezrin (EZR), EZR (gene 7430); test: LTEA_HepaRG_EZR: Life Technologies and Expression Analysis (LTEA) Assay for Ezrin (EZR) using HepaRG (AID 2283491)
# Summary of the method: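 Read-out is EZR transcript level by qRT-PCR, normalized to three housekeeping genes and fitted bidirectionally against the DMSO control. Human HepaRG cells received test chemicals for 48 h at eight half-log concentrations up to 100 uM in 0.5% DMSO.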
# CYP3A5 (gene 1577) = test: LTEA_HepaRG_CYP3A5: Life Technologies and Expression Analysis (LTEA) Assay for CYP3A5 using HepaRG (AID 2283493)
# Summary of the method: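 Human HepaRG hepatic cells receive 48 h chemical treatment at eight concentrations (half-log steps from 100 uM) in 0.5% DMSO. Expression of CYP3A5 is quantified by Fluidigm qRT-PCR and normalized to three reference genes.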
# [5] = read-out: Fatty Acid-Binding Protein 1 (FABP1), FABP1 (gene 2168); test: LTEA_HepaRG_FABP1: Life Technologies and Expression Analysis (LTEA) Assay for Fatty Acid-Binding Protein 1 (FABP1) using HepaRG (AID 2283494)
# Summary of the method: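 Values reflect bidirectional concentration-response fitting of FABP1 mRNA change against 0.5% DMSO controls. Human HepaRG cultures received eight half-log doses (top 100 uM) for 48 h; expression quantified by TaqMan qRT-PCR with housekeeping-gene normalization.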
# [6] = read-out: Cytochrome P450 7A1 (Homo sapiens) (UniProt P22680); test: LTEA_HepaRG_CYP7A1: Life Technologies and Expression Analysis (LTEA) Assay for Cytochrome P450 7A1 (CYP7A1) using HepaRG (AID 2283496)
# Summary of the method: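 HepaRG, 48 h exposure, 8-pt half-log series from 100 uM, 0.5% DMSO vehicle, duplicates. Readout: TaqMan qRT-PCR mRNA vs three housekeeping genes; bidirectional curve fit against DMSO baseline.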
# [7] = read-out: Glutathione S-Transferase (GSTA2), GSTA2 (gene 2939); test: LTEA_HepaRG_GSTA2: Life Technologies and Expression Analysis (LTEA) Assay for Glutathione S-Transferase (GSTA2) using HepaRG (AID 2283497)
# Summary of the method: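 Oxidative-stress marker GSTA2 is quantified by TaqMan qRT-PCR in HepaRG cultures treated 48 h across an eight-point range to 100 uM. Expression is normalized to endogenous controls and compared with 0.5% DMSO vehicle.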
# [8] = read-out: Glutamate-cysteine ligase catalytic (GCLC), GCLC (gene 2729); test: LTEA_HepaRG_GCLC: Life Technologies and Expression Analysis (LTEA) Assay for Glutamate-cysteine ligase catalytic (GCLC) using HepaRG (AID 2283498)
# Summary of the method: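 Oxidative-stress marker GCLC is measured as mRNA change in human HepaRG liver cells after 48 h chemical treatment in 0.5% DMSO, eight concentrations from 100 uM. Activity is fitted bidirectionally against vehicle.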
# [9] = read-out: growth arrest and DNA damage 45 (GADD45G), GADD45G (gene 10912); test: LTEA_HepaRG_GADD45G: Life Technologies and Expression Analysis (LTEA) Assay for growth arrest and DNA damage 45 (GADD45G) using HepaRG (AID 2283499)
# Summary of the method: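 GADD45G transcript level by qRT-PCR (housekeeping-normalized: ACTB, GAPDH, POLR2A) after 48 h chemical treatment of a single HepaRG lot in serum-free induction medium; eight-point half-log series up to 100 uM in 0.5% DMSO, duplicates, up- or down-regulation scored.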
# [10] = read-out: Glutamate-cysteine ligase regulatory (GCLM), GCLM (gene 2730); test: LTEA_HepaRG_GCLM: Life Technologies and Expression Analysis (LTEA) Assay for Glutamate-cysteine ligase regulatory (GCLM) using HepaRG (AID 2283500)
# Summary of the method: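 Endpoint is GCLM transcript level by qRT-PCR, normalized to three housekeeping genes, after 48 h chemical exposure of human HepaRG cells (0.5% DMSO vehicle, top 100 uM, half-log dilutions). Fitting was bidirectional relative to DMSO.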
# [11] = read-out: Glutathione S-transferase M3 (GSTM3), GSTM3 (gene 2947); test: LTEA_HepaRG_GSTM3: Life Technologies and Expression Analysis (LTEA) Assay for Glutathione S-transferase M3 (GSTM3) using HepaRG (AID 2283501)
# Summary of the method: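 GSTM3 transcript levels came from Fluidigm TaqMan qRT-PCR normalized to three housekeeping genes, fitted in both directions against DMSO. HepaRG cultures received chemicals for 48 h in serum-free induction medium (0.5% DMSO), 8 half-log concentrations up to 100 uM, duplicate.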
# [12] = read-out: Heat shock 70 kDa protein 1 (HSPA1A), gene 3303; test: LTEA_HepaRG_HSPA1A: Life Technologies and Expression Analysis (LTEA) Assay for Heat shock 70 kDa protein 1 (HSPA1A) using HepaRG (AID 2283502)
# Summary of the method: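 Cells were plated and cultured for 48 h, then switched to serum-free induction medium. Chemicals were added at eight half-log concentrations up to 100 uM for 48 h. RNA was then isolated and HSPA1A measured by qRT-PCR with bidirectional curve fitting against DMSO.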
# [13] = read-out: Cytochrome P450 3A4 (Homo sapiens) (UniProt P08684); test: LTEA_HepaRG_CYP3A4: Life Technologies and Expression Analysis (LTEA) Assay for CYP3A4 using HepaRG (AID 2283487)
# Summary of the method: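 HepaRG, 48 h exposure, 8-pt CRC from 100 uM (half-log), 0.5% DMSO, duplicates; serum-free induction medium. Readout: CYP3A4 mRNA, qRT-PCR, ACTB/GAPDH/POLR2A normalization. Bidirectional fit vs DMSO.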
# Sequence of Cytochrome P450 3A4 (Homo sapiens) (P08684 whole entry, looked up): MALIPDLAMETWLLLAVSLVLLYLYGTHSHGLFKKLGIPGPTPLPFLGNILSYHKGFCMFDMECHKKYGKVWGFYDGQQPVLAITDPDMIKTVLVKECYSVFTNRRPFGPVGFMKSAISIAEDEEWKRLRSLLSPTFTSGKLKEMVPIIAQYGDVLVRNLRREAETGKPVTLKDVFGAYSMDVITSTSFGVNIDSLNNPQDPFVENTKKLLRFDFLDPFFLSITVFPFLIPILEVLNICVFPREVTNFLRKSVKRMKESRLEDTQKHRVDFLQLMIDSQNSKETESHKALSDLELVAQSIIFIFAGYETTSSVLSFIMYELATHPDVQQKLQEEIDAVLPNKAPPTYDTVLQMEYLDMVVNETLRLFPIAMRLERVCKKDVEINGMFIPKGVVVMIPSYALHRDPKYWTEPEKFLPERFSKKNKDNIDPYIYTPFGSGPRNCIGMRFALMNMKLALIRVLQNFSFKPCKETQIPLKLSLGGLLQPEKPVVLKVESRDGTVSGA
compound,measurement,setting,value
CC(C)(C)C(O)C(Oc1ccc(Cl)cc1)n1cncn1 (configuration not stated),AC50,CYP2C8 (gene 1558),3.91 µM (active) and 4.21 µM (active)
same,outcome,CYP2C8 (gene 1558),inactive
same,outcome,CYP2C9 (gene 1559),inactive
same,AC50,CYP2E1 (gene 1571),25.8 µM (active) and 25.3 µM (active) and 29.5 µM (active)
same,AC50,CYP4A11 (gene 1579),18.1 µM (active) and 13.8 µM (active) and 25.4 µM (active)
same,outcome,[1],inactive
same,outcome,[2],inactive
same,outcome,[3],inactive
same,outcome,[4],inactive
same,outcome,CYP3A5 (gene 1577),inactive
same,AC50,[5],50 µM (active) and 21.4 µM (active)
same,AC50,[6],8.02 µM (active) and 9.92 µM (active) and 1.24 µM (active)
same,outcome,[7],inactive
same,outcome,[8],inactive
same,outcome,[9],inactive
same,outcome,[10],inactive
same,outcome,[11],inactive
same,outcome,[12],inactive
O=C(O)C(F)(F)C(F)(F)C(F)(F)C(F)(F)C(F)(F)C(F)(F)C(F)(F)F,AC50,CYP2C8 (gene 1558),12.8 µM (active)
same,outcome,CYP2C8 (gene 1558),inactive
same,outcome,CYP2C9 (gene 1559),inactive
same,outcome,CYP2E1 (gene 1571),inactive
same,AC50,CYP4A11 (gene 1579),12.8 µM (active) and 6.48 µM (active)
same,outcome,[13],inactive
same,outcome,[1],inactive
same,outcome,[2],inactive
same,AC50,[3],12.1 µM (active)
same,outcome,[3],inactive
same,outcome,[4],inactive
same,outcome,CYP3A5 (gene 1577),inactive
same,AC50,[5],11 µM (active) and 8 µM (active)
same,outcome,[6],inactive
same,outcome,[7],inactive
same,outcome,[8],inactive
same,outcome,[9],inactive
same,outcome,[10],inactive
same,outcome,[11],inactive
same,AC50,[12],50 µM (active)
same,outcome,[12],inactive
CNC(=O)Oc1cccc(N=CN(C)C)c1,outcome,CYP2C8 (gene 1558),inactive
same,outcome,CYP2C9 (gene 1559),inactive
same,outcome,CYP2E1 (gene 1571),inactive
same,outcome,CYP4A11 (gene 1579),inactive
same,outcome,[1],inactive
same,outcome,[2],inactive
same,outcome,[3],inactive
same,outcome,[4],inactive
same,outcome,CYP3A5 (gene 1577),inactive
same,outcome,[5],inactive
same,outcome,[6],inactive
same,outcome,[7],inactive
same,outcome,[8],inactive
same,outcome,[9],inactive
same,outcome,[10],inactive
same,outcome,[11],inactive
same,outcome,[12],inactive
CC(C)N(C(=O)COc1nnc(C(F)(F)F)s1)c1ccc(F)cc1,outcome,CYP2C8 (gene 1558),inactive
same,outcome,CYP2C9 (gene 1559),inactive
same,AC50,CYP2E1 (gene 1571),42.2 µM (active)
same,outcome,CYP4A11 (gene 1579),inactive
same,outcome,[1],inactive
same,outcome,[2],inactive
same,outcome,[3],inactive
same,outcome,[4],inactive
same,outcome,CYP3A5 (gene 1577),inactive
same,AC50,[5],23 µM (active)
same,AC50,[6],24.7 µM (active)
same,AC50,[7],50 µM (active)
same,outcome,[8],inactive
same,outcome,[9],inactive
same,outcome,[10],inactive
same,outcome,[11],inactive
same,outcome,[12],inactive
ClC1C(Cl)C(Cl)C(Cl)C(Cl)C1Cl (configuration not stated),AC50,CYP2C8 (gene 1558),0.418 µM (active)
same,outcome,CYP2C8 (gene 1558),inactive
same,AC50,CYP2C9 (gene 1559),1.93 µM (active)
same,outcome,CYP2C9 (gene 1559),inactive
same,AC50,CYP2E1 (gene 1571),22.3 µM (active) and 5.02 µM (active)
same,AC50,CYP4A11 (gene 1579),12.6 µM (active)
same,outcome,CYP4A11 (gene 1579),inactive
same,outcome,[1],inactive
same,AC50,[2],1.92 µM (active)
same,outcome,[2],inactive
same,outcome,[3],inactive
same,outcome,[4],inactive
same,outcome,CYP3A5 (gene 1577),inactive
same,AC50,[5],6.88 µM (active)
same,outcome,[5],inactive
same,AC50,[6],3.88 µM (active)
same,outcome,[6],inactive
same,outcome,[7],inactive
same,outcome,[8],inactive
same,AC50,[9],0.488 µM (active)
same,outcome,[9],inactive
same,outcome,[10],inactive
same,outcome,[11],inactive
same,outcome,[12],inactive
